A number with no mark means an inactive call.
These molecules were tested on Vero E6 infected with SARS-CoV-2 (assay: inhibition of SARS-CoV-2 cytopathic effect; higher = more antiviral protection, active = above 15). Settings: 833.33 nM; 48 h.

| SMILES | inhibition of SARS-CoV-2 cytopathic effect |
| --- | --- |
| c1ccc(-c2nn3c(c2-c2ccnc4cc(OCCN5CCOCC5)ccc24)CCC3)nc1 | -0.96% |
| COc1cc(N2CCC(N3CCN(C)CC3)CC2)ccc1Nc1ncc(Cl)c(Nc2ccccc2S(=O)(=O)C(C)C)n1 | -0.6% |
| CCCCNC(=O)NS(=O)(=O)c1ccc(C)cc1 [tolbutamide] | 0.89% |
| N#C/C(=C\c1ccc(O)c(O)c1)C(=O)NCCCCc1ccccc1 | 0.14% |
| CC(C(=O)O)c1cccc(C(=O)c2ccccc2)c1 (stereo not given) [ketoprofen] | -0.03% |
| CCC(CC)Nc1nc(C)c(-c2ccc(OC(F)(F)F)cc2OC)nc1OC | 0.57% |
| O=C1C[C@@H](c2ccc(O)cc2)Oc2cc(O)ccc21 | 1.65% |
| Cn1cc(-c2cnn3c(N)c(Br)c([C@@H]4CCCNC4)nc23)cn1 | 2.1% |
| N[C@@H]1c2cccnc2[C@H](OC(=O)N2CCC(n3c(=O)[nH]c4ncccc43)CC2)CC[C@H]1c1cccc(F)c1F [rimegepant] | -1.15% |
| COc1ccc2nc(NC(=O)Nc3ccccc3)sc2c1 [frentizole] | -1.35% |
| O=C1NC(=O)[C@@]2(CCOc3ccc(F)cc32)N1 [sorbinil] | -0.6% |
| C[C@](N)(Cc1ccc(O)c(O)c1)C(=O)O [methyldopa] | -1.66% |
| C[C@@H](CN)CC(=O)O [3-methyl-GABA] | 1.08% |
| CC[C@H](C)C(=O)O[C@H]1C[C@H](O)C=C2C=C[C@H](C)[C@H](CC[C@@H](O)C[C@@H](O)CC(=O)O)[C@H]21 | 6.3% |
| CC(C)(C)C(=O)OCOC(=O)[C@@H]1N2C(=O)[C@@H](NC(=O)[C@H](N)c3ccccc3)[C@H]2SC1(C)C [pivampicillin] | 0.64% |
| CC(C)c1onc(-c2c(Cl)cccc2Cl)c1COc1ccc(/C=C/c2cccc(C(=O)O)c2)c(Cl)c1 | 0.5% |
| C=CCc1cccc(/C=N/NC(=O)CN2CCN(Cc3ccccc3)CC2)c1O | 0.65% |
| CNNCc1ccc(C(=O)NC(C)C)cc1 [procarbazine] | 2.14% |

| SMILES | inhibition of SARS-CoV-2 cytopathic effect |
| --- | --- |
| CNC(=O)c1cc2c(cn1)[nH]c1ccccc12 | -0.08% |
| C[C@]12CC[C@@H]3c4ccc(O)cc4CC[C@H]3[C@@H]1CC[C@@H]2OC(=O)CCC1CCCC1 [estradiol-cypionate] | 1.21% |
| Fc1ccc(-n2cc(CCCCN3CCC4(CC3)OCc3ccccc34)c3ccccc32)cc1 [siramesine] | 4.24% |
| CC(=O)O[C@]1(C(C)=O)CC[C@H]2[C@@H]3C=C(C)C4=CC(=O)CC[C@]4(C)[C@H]3CC[C@@]21C [megestrol-acetate] | -0.54% |
| O=C(c1ccc(-c2ccc(Cl)cc2)o1)N(Cc1ccccn1)c1ccc(N2CCNCC2)cc1 | -1.66% |
| O=C(O)c1cc(O)c(O)c(O)c1 [gallic-acid] | -1.88% |
| C[C@@H](O)[C@H]1C(=O)N2C(C(=O)O)=C(S[C@@H]3CN[C@H](CNS(N)(=O)=O)C3)[C@H](C)[C@H]12 [doripenem] | -0.35% |
| CCCCOC(=O)c1ccccc1Nc1cccc(C(F)(F)F)c1 [ufenamate] | 1.79% |
| CCCCN1CCCCC1C(=O)Nc1c(C)cccc1C (stereo not given) [bupivacaine] | 1.82% |
| CCCc1nc(C(C)(C)O)c(C(=O)O)n1Cc1ccc(-c2ccccc2-c2nnn[nH]2)cc1 [olmesartan] | 0.82% |
| CCC(CC)Nc1cc(C)nc(Oc2c(C)cc(C)cc2C)c1C | 0.01% |
| O=C(O)[C@H](Cc1ccccc1)NCc1ccc(Cl)cc1 | 1.08% |
| Cc1ccc2c(c1)[C@]13CCCC[C@@H]1[C@H](C2)N(C)CC3 [dimemorfan] | 1.02% |
| C[C@H](Nc1ncnc2nc[nH]c12)c1cc2cccc(Cl)c2c(=O)n1-c1ccccc1 [duvelisib] | 0.25% |
| CCCCOc1ccc(C(=O)Nc2ccc(F)cc2F)cc1 | -1.37% |
| CC1=C(C(=O)O)N2C(=O)[C@@H](NC(=O)[C@H](N)C3=CCC=CC3)[C@H]2SC1 [cephradine] | 0.485% |
| CC(C)c1ccc(CC(=O)N2CCC[C@@H](c3cccc(OC(C)(C)C(=O)O)c3)C2)cc1 | 1.87% |

From the supplement of paper PMC13380429
